Several values for one entry are separate records, joined by “and”; a condition that tells them apart may be missing. Equal values may be shown once. Records with an inconclusive call do not appear. Activity calls are given as the source filed them. Unless noted, the call rests on the fitted dose curve; in most records, active means well fitted curve in the direction sought with a large enough effect; inconclusive means small, poorly fitted or top-dose-only effect, or another doubt; inactive means no such curve, though single readings can be large; an effect the other way counts as inactive or inconclusive.
Legend:
[1] = Cell Viability - SK-N-SH (AID 435; calls by dose curve;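 further: potency means the concentration at half of the fitted maximal effect; compound exposure lasted 40 h at 37 °C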); settings: SK-N-SH neuroblastoma cell viability qHTS
Summary of the method: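 CellTiter-Glo ATP luminescence, 20 min RT read; cells pre-plated 5 hr, compound 40 hr at 37 °C, 1500 cells/well, complete medium. Normalized DMSO = 0, 100 uM tamoxifen = 100% inhibition; Hill-fit AC50.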

[2] = Cell Viability - N2a (AID 540); settings: N2a mouse neuroblastoma cell viability; at 92.2 µM (top of the series);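 further: plate controls were DMSO alone for no effect and tamoxifen control for full effect; nearly all actives have a fitted effect of over 45% in size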
Summary of the method: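 Mouse neuroblastoma N2a cells, 1500/well, exposed to compounds 40 h at 37 °C in complete medium. Viability measured as cellular ATP by CellTiter-Glo luminescence; AC50 from Hill fits of concentration-response.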

[3] = Cell Viability - SH-SY5Y (AID 544); settings: SH-SY5Y neuroblastoma cell viability; viability change, negative = cytotoxic: at 92.2 µM (top of the series); further: nearly all actives have a fitted effect of over 55% in size
Summary of the method: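 SH-SY5Y human neuroblastoma cells (1500/well) incubated 5 h, then compound-treated 40 h at 37 °C in complete medium. Viability read as intracellular ATP by CellTiter-Glo luminescence after 20 min; AC50 from Hill-equation fits of qHTS concentration-response.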

[4] = Cellular Toxicity (caspase-3) HepG2 (AID 654); settings: HepG2 caspase-3 activation, luminescence, 0% = DMSO only, 100% = tamoxifen; series mostly up to 92.2 µM;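 further: cells exposed to compound for 16 hours before reading; 0% = DMSO alone and 100% = caspase signal from 100 µM tamoxifen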
Summary of the method: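 HepG2 cells (1500/well) were treated 16 h at 37 °C in complete medium, then caspase 3/7 activity was read by Caspase-Glo luminescence. Data were normalized to DMSO and 100 uM tamoxifen; AC50 came from Hill-equation fits of qHTS concentration-response.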

[5] = Cellular Toxicity (caspase-3) Hek293 (AID 664); settings: HEK293 caspase-3 activation, DMSO = 0%, 100 µM tamoxifen = 100%; series mostly up to 92.2 µM;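 further: cells exposed to compound for 16 h at 37 °C before readout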
Summary of the method: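 HEK293 cells in complete medium treated 16 h at 37 °C, then Caspase-Glo 3/7 luminescence read after 20 min at room temperature. Normalized to DMSO and 100 uM tamoxifen; AC50 from Hill fit of concentration-response.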

[6] = Cellular Toxicity (caspase-3) NIH 3T3 (AID 666); settings: NIH 3T3 caspase-3 activation, apoptosis/toxicity, 0% DMSO, 100% is 100 µM tamoxifen; series mostly up to 92.2 µM;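 further: caspase signal read after 16 h compound exposure; 0% = DMSO basal and 100% = 100 µM tamoxifen stimulation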
Summary of the method: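 Mouse NIH 3T3 fibroblasts (1000/well) treated 16 h at 37 C; caspase-3/7 activity measured by Caspase-Glo 3/7 luminescence after 20 min. Normalized to DMSO and 100 uM tamoxifen; AC50 from Hill fits.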

[7] = Cell Viability - LYMP1-002 - Assay at 16 hr (AID 948); settings: LYMP1-002 lymphoblastoid cell viability; series mostly up to 92.2 µM;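 further: 0% = DMSO alone and full effect = 92 µM tetraoctylammonium bromide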
Summary of the method: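 LYMP1-002 human lymphoblastoid cells, 2500/well; 5 hr 37 C; cpd 16 hr 37 C; CellTiter-Glo 30 min RT; luminescence (ATP). Concentration-response, Hill-fit AC50. Pos ctrl tetraoctylammonium bromide.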

[8] = MultiTox-Fluor Cytotoxicity Assay - LYMP1-002 - Live Cells (AID 955); settings: LYMP1-002 lymphoblastoid live-cell protease fluorescence viability; series mostly up to 46.1 µM;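 further: cells exposed to compound for 16 hours; on the % scale 0 is the no-effect control and ±100 the full control effect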
Summary of the method: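 Human lymphoblastoid LYMP1-002 cells, 2500/well, treated 16 h at 37 C in complete medium. Live-cell protease activity via GF-AFC fluorescence (Ex/Em 405/510) after 60 min reagent incubation; AC50 from Hill fits.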

[9] = MultiTox-Fluor Cytotoxicity Assay - LYMP1-003 - Live Cells (AID 962); settings: LYMP1-003 lymphoblastoid cells, MultiTox-Fluor live-cell protease fluorescence; series mostly up to 92.2 µM;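 further: cells exposed to compound for 16 hours at 37 °C; 0% = DMSO only and full loss = 92 µM tetraoctylammonium bromide; cytotoxic hits lower the live-cell protease signal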
Summary of the method: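 LYMP1-003 lymphoblastoid cells, 2500/well in complete medium, treated 16 h at 37 C; live-cell protease cleavage of GF-AFC read by fluorescence (Ex/Em 405/510) after 60 min reagent; AC50 from Hill fits of concentration-response.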

[10] = Cell Viability - LYMP1-003 - Assay at 24 hr (AID 963); settings: LYMP1-003 lymphoblastoid cell viability; series mostly up to 92.2 µM;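 further: plate controls were DMSO only for no effect and tetraoctylammonium bromide positive control for full effect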
Summary of the method: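 Human lymphoblastoid LYMP1-003 cells, 2500/well, treated 24 h at 37 C in complete medium. Viability read as intracellular ATP by CellTiter-Glo luminescence after 30 min at room temperature; AC50 from Hill-equation fits of qHTS concentration-response.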

[11] = Cell Viability - LYMP2-015 (AID 971); settings: LYMP2-015 lymphoblastoid cell viability; series mostly up to 92.2 µM;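 further: 0% = DMSO only and full effect = 92 µM tetraoctylammonium bromide; nearly all actives have a fitted effect of over 55% in size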
Summary of the method: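 LYMP2-015 human lymphoblastoid cells (2500/well) in complete medium, compound-treated 24 h at 37 C; viability read as cellular ATP by CellTiter-Glo luminescence after 30 min at room temperature. AC50 from Hill-equation fits of qHTS concentration-response data.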

[12] = Cell Viability - LYMP2-025 (AID 976); settings: LYMP2-025 lymphoblastoid cell viability; series mostly up to 92.2 µM;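 further: plate controls were DMSO only for no effect and tetraoctylammonium bromide control for full effect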
Summary of the method: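 Human lymphoblastoid LYMP2-025 cells, 2500/well, exposed 24 h at 37 C in complete medium in 1536-well qHTS. Viability as cellular ATP by CellTiter-Glo luminescence; AC50 from Hill fits of concentration-response data.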

[13] = Cell Viability - LYMP2-002 (AID 977); settings: LYMP2-002 lymphoblastoid cell viability, qHTS; series mostly up to 92.2 µM;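 further: compound exposure lasted 24 h at 37 °C; plate controls were DMSO only for no effect and 92 µM tetraoctylammonium bromide for full effect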
Summary of the method: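 Cytotoxicity is scored as concentration-dependent loss of cellular ATP in a human lymphoblastoid line after 24 hr compound treatment at 37 C. AC50 is obtained by modelling concentration-response data with the Hill equation.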

[14] = Cell Viability - LYMP2-006 (AID 978); settings: LYMP2-006 lymphoblastoid cell viability, qHTS; series mostly up to 92.2 µM;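 further: cells exposed to compound for 24 hours; on the % scale 0 is the no-effect control and ±100 the full control effect; nearly all actives have a fitted effect of over 60% in size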
Summary of the method: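 qHTS, 1536-well; 2500 cells/well, 5 hr 37 C; cpd 24 hr 37 C; CellTiter-Glo 30 min RT; luminescence. Tetraoctylammonium bromide pos. ctrl. AC50 via Hill eqn.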

[15] = Cell Viability - LYMP2-008 (AID 980); settings: LYMP2-008 lymphoblastoid cell viability, qHTS; series mostly up to 92.2 µM; further: on the % scale 0 is the no-effect control and ±100 the full control effect; nearly all actives have a fitted effect of over 60% in size
Summary of the method: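 LYMP2-008 lymphoblastoid cells (2500/well) plated 5 h, then treated 24 h at 37 C in complete medium. Viability read as intracellular ATP by CellTiter-Glo luminescence after 30 min at room temperature; AC50 from Hill fits.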

[16] = Cell Viability - LYMP1-002 - Assay at 24 hr (AID 993); settings: LYMP1-002 lymphoblastoid cells viability; series mostly up to 92.2 µM; further: on the % scale 0 is the no-effect control and ±100 the full control effect
Summary of the method: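 Human lymphoblastoid LYMP1-002 cells (2500/well) treated 24 h at 37 °C; viability as intracellular ATP by CellTiter-Glo luminescence. Tetraoctylammonium bromide as positive control; AC50 from Hill-equation fits of qHTS concentration-response.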

[17] = Cell Viability - LYMP1-002 - Assay at 40 hr (AID 994); settings: LYMP1-002 lymphoblastoid cell viability; series mostly up to 92.2 µM;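 further: 0% = DMSO only and full inhibition = 92 µM tetraoctylammonium bromide; nearly all actives have a fitted effect of over 60% in size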
Summary of the method: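 LYMP1-002 human lymphoblastoid cells (2500/well, complete medium) were treated with compounds for 40 hr at 37 C. Intracellular ATP was measured by CellTiter-Glo luminescence, and AC50 values came from Hill-equation fits of concentration-response data; tetraoctylammonium bromide was the positive control.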

[18] = qHTS assay for small molecule antagonists of retinoid X receptor alpha signaling (AID 588546; active means well fitted inhibition curve with a large enough effect in the signal ratio, with a control signal flat, not every such curve was filed as active; the % refers to the signal ratio;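 further: cells stimulated with 9-cis-retinoic acid as agonist; on the % scale 0 is the no-effect control and ±100 the full control effect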); settings: HEK293T RXRa-UAS-bla, beta-lactamase ratio, antagonist mode; measured here: W530 green channel, cytotoxicity proxy
Summary of the method: (§1)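 Beta-lactamase reporter inhibition, read as CCF4 fluorescence ratio (ex 405, em 460/530 nm) after 2 h at RT. HEK293T UAS-bla cells, 2500/well, were stimulated with 9-cis-RA at 500 or 100 nM final alongside test compound for 18 h at 37 C.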

[19] = biological target: Retinoic acid receptor RXR-alpha (Homo sapiens) (UniProt P19793); assay: as above; settings: HEK293T RXRa-UAS-bla, beta-lactamase ratio, antagonist mode
Chain of Retinoic acid receptor RXR-alpha (Homo sapiens) (P19793 whole entry, looked up): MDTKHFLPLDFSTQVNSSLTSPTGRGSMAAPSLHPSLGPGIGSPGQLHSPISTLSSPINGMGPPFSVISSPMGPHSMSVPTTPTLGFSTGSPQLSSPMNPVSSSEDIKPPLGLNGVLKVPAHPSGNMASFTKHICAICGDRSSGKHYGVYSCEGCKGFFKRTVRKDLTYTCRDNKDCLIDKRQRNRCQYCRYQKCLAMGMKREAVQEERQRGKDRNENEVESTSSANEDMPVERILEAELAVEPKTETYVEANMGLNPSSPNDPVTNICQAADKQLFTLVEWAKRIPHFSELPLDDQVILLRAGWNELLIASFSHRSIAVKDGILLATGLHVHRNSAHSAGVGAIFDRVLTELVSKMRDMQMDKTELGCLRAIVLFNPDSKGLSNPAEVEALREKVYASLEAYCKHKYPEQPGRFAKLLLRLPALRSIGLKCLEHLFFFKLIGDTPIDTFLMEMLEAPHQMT
Summary of the method: as §1

[20] = qHTS assay for small molecule agonists of the antioxidant response element (ARE) signaling pathway measured by Nrf2-dependant transcriptional activity (AID 720636; active means well fitted curve in the direction sought with a large enough effect in the repeat runs; an effect the other way counts as inactive or inconclusive;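 further: HepG2 cells with an ARE-driven luciferase reporter; % of control where 0% means no effect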); settings: ARE-luc HepG2, Nrf2 luciferase reporter, 16 h; series mostly up to 92.4 µM
Summary of the method: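 Nrf2-dependent transcription is measured in ARE-luc HepG2 cells: compound is applied for 16 hr at 37 C after a 6 hr attachment period, and luciferase activity is quantified by luminescence using ONE-Glo.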

C=CC(N)=O
-10.1% and 0.0016% and -8.94%: max response [18]
inactive: Potency [1] > 92 µM | activity change, negative = cytotoxicity [2] 1.31% and 7.69% | Potency [3] | outcome [4] | outcome [5] | outcome [6] | Potency [7] | outcome [8] | Potency [9] | Potency [10] | Potency [11] | Potency [12] | Potency [13] | Potency [14] | Potency [15] | Potency [16] | Potency [17] | max response [19] 17% and -9.44% and -5.75% | outcome [20]

CCSC(=O)Cl
-5.71%: max response [18]
inactive: Potency [1] > 92 µM | activity change, negative = cytotoxicity [2] 2.21% | Potency [3] | outcome [4] | outcome [5] | outcome [6] | Potency [7] | outcome [8] | Potency [9] | Potency [10] | Potency [11] | Potency [12] | Potency [13] | Potency [14] | Potency [15] | Potency [16] | Potency [17] | max response [19] 1.25% | outcome [20]

ClC(Cl)=C(Cl)C(Cl)=C(Cl)Cl
-3.71% and -13.6%: max response [18]
inactive: Potency [1] > 92 µM | activity change, negative = cytotoxicity [2] -4.4% | Potency [3] | outcome [4] | outcome [5] | outcome [6] | Potency [7] | outcome [8] | Potency [9] | Potency [10] | Potency [11] | Potency [12] | Potency [13] | Potency [14] | Potency [15] | Potency [16] | Potency [17] | max response [19] -0.928% and 1.51% | outcome [20]

BrCCBr
inactive: Potency [1] > 92 µM | activity change, negative = cytotoxicity [2] -0.148% | Potency [3] | outcome [4] | outcome [5] | outcome [6] | Potency [7] | outcome [8] | Potency [9] | Potency [10] | Potency [11] | Potency [12] | Potency [13] | Potency [14] | Potency [15] | Potency [16] | Potency [17] | max response [19] 9.69% and -0.139% | outcome [20]
-10.6% and -9.29%: max response [18]

CC(C)(c1ccccc1)c1ccc(O)cc1
-11.5%: max response [18]
inactive: Potency [1] > 92 µM | activity change, negative = cytotoxicity [2] -9.3% | Potency [3] | outcome [6] | Potency [7] | outcome [8] | Potency [9] | Potency [10] | Potency [11] | Potency [12] | Potency [13] | Potency [14] | Potency [15] | Potency [16] | Potency [17] | max response [19] -3.65% | outcome [20]

C[N+](C)(C)Cc1ccccc1
0.533% and -1.08%: max response [18]
inactive: Potency [1] > 92 µM | activity change, negative = cytotoxicity [2] -22% | Potency [3] | outcome [4] | outcome [5] | outcome [6] | Potency [7] | outcome [8] | Potency [9] | Potency [10] | Potency [11] | Potency [12] | Potency [13] | Potency [14] | Potency [15] | Potency [16] | Potency [17] | max response [19] 9.55% and -19% | outcome [20]
